Data from PubChem BioAssay AID841 (Emory University Molecular Libraries Screening Center, 2007).
Hit rate of the full screen: of about 140,000 compounds, about 2,100 (1.5%) were called active. The full list was thinned out, with actives kept by preference. Unmarked numbers belong to inactive results. No stated cut-off is given here; in the data, active means protection mostly above about 24% (no sharp cut-off); inactive means mostly below about 26%.

Test: compounds protecting cells from measles virus cytopathic effect, primary screen, measles RdRp inhibitor project, single point, MLSMR library, absorbance (AID 841)
Conditions: Measles virus-infected cells, CPE protection, at 4 µM, stronger effect = higher value

Compound	protection (pct of control)
O=C(CSc1ccc(C(F)(F)F)cc1[N+](=O)[O-])NCCOc1ccccc1	16.6%
Cc1ccccc1C(OCC(O)CN1CCCCC1CCO)c1ccccc1 (centres undefined)	4.74%
O=c1cc(CSc2ccc(Cl)cc2)nc(N2CCOCC2)[nH]1	15.7%
COC(=O)c1ccc(NCC(=O)c2ccccc2)cc1	2.68%
Cn1ncc2c(NNC(=O)Cc3cccc4ccccc34)ncnc21	26.4% (active)
COc1cc(/C=C/C(=O)N2c3ccccc3Sc3ccc(C(F)(F)F)cc32)cc(OC)c1OC	2.04%
Cc1ccc(S(=O)(=O)NCC(=O)N(CC(=O)NC(C)(C)C)Cc2cccs2)cc1	32.1% (active)
COc1cc(/C=C2/C(=O)ON=C2C)ccc1OCc1ccccc1F	6.29%
CCCC(=O)N1c2ccc(-c3csc(N)n3)cc2CC1C (centres undefined)	79.2% (active)
COc1cc2c(cc1/C=C1/NC(=O)N(c3ccccc3)C1=O)OCO2	22.7%
CC(=O)Nc1ccc(NC(=O)c2sc3nc4c(c(-c5ccc(C)cc5)c3c2N)CCC4)cc1	9.68%
OC(CN=c1sc2ccccc2n1CC(O)COc1ccccc1)COc1ccccc1 (centres undefined)	44.8% (active)
CCCCCC(=O)NC(=S)NNC(=O)c1ccc([N+](=O)[O-])cc1	3.27%
CN(C)CCOC(=O)C(c1ccccc1)C1(O)CCCC1 (centres undefined)	2.07%
N#CC1(NC(=O)COc2ccc3oc4ccccc4c3c2)CCCCC1	21.4%
CC(C)(C)NC(=O)CN(Cc1cccs1)C(=O)CNS(=O)(=O)c1ccccc1	4.11%
COc1ccc(-n2c(C)cc(C(=O)COC(=O)c3cc(OC)c(OC)cc3NC(=O)c3cccs3)c2C)cc1	5.86%
O=C(CCSCCc1ccccn1)Nc1nccs1	45.9% (active)
COc1ccc(S(=O)(=O)NC(C)C)cc1C(=O)NC1CCCCC1	6.76%
Cc1cccc(-n2c(SCC(N)=O)nc3c(c2=O)C2(CCCCC2)Cc2ccccc2-3)c1	29.9% (active)
Cc1nnc(SCC(=O)N/N=C/c2cn(-c3ccccc3)nc2-c2ccc(F)cc2)n1-c1ccccc1	50.4% (active)
CC1(C)C=C2[C@H]3CC[C@@H]4[C@@]5(C)CCC(=O)C(C)(C)[C@@H]5CC[C@@]4(C)[C@]3(C)CC[C@@]2(C(=O)O)CC1	44.7% (active)
COc1ccc([C@H]2[C@H](C(C)=O)N3N=Cc4ccccc4C3C23C(=O)OC(C)(C)OC3=O)cc1 (some centres undefined)	9.43%
CN1CCN(S(=O)(=O)c2ccc(NC(=O)C3CCCO3)cc2)CC1 (centres undefined)	28.4% (active)
CCOC(=O)Cc1csc(SCC(=O)NC(C)C23CC4CC(CC(C4)C2)C3)n1 (centres undefined)	4.07%

Compound	protection (pct of control)
FC(F)(F)c1nnc2ccc(N3CCN(c4ccccc4)CC3)nn12	1.66%
CCOc1cc(C(=O)Nc2ncccn2)cc(OCC)c1OCC	2.67%
CCc1ccc2nc3sc(C(=O)Nc4nnc(CC)s4)c(N)c3cc2c1	1.37%
COc1cccc(C2SCC(=O)N2c2cccc(C)c2)c1OC (centres undefined)	8.06%
C=CCSc1nnc(Cn2c(=O)sc3ccccc32)n1C	12.3%
O=C(CCl)NNc1cccc(Cl)n1	28.9% (active)
COc1ccc(C(=O)ON=C2c3ccccc3-c3ccccc32)cc1OC	9.81%
Cc1ccc(S(=O)(=O)NCC(=O)N(CC(=O)NC2CCCCC2)Cc2ccco2)cc1	39.7%
Cc1cc([N+](=O)[O-])c(-c2ccc(/C=N/n3cnnc3)o2)cc1Cl	33.8%
Cc1ccccc1Cn1nc(C)c(NC(=O)C(F)(F)F)c1C	2.3%
CC(=O)NNC1=Nc2ccccc2N(C)C(C)C1 (centres undefined)	14.9%
CC(OC(=O)CNS(=O)(=O)/C=C/c1ccccc1)C(=O)Nc1ccc(S(=O)(=O)N2CCCC2)cc1 (centres undefined)	8.77%
C/C(CC(=O)Nc1cccc(F)c1)=N\NC(=O)C(=O)NC1CCCCC1	2.76%
O=C(/C=C/c1ccc2c(c1)OCO2)NCc1ccc(F)cc1	5.86%
CC(C)(C)c1ccc(NC(=O)COC(=O)CCc2nc3ccccc3c(=O)[nH]2)cc1	4.79%
NC(=O)Cc1ccc2sc(-c3ccccc3)nc2c1	30.1%
CCOc1ccc(Br)cc1CSC(=N)N	25.8% (active)
O=C(Nc1ccn(Cc2ccccc2)n1)c1n[nH]c([N+](=O)[O-])c1Cl	4.93%
Cc1ccc(C(=O)NCC2CCCO2)o1 (centres undefined)	45.6% (active)
Cc1ccc(NC(=O)c2sc3nc(N)c(C#N)cc3c2N)cc1	74.1% (active)
COc1ccccc1CC(=O)Nc1ccc([N+](=O)[O-])cc1OC	14.5%
O=C(N/N=C/c1cc([N+](=O)[O-])ccc1O)/C(=C\c1cccs1)NC(=O)c1ccccc1	3.64%
CO/N=C(\N)c1ccc([N+](=O)[O-])cc1	2.5%
O=C(Nc1ccccc1Cl)c1ccccc1S(=O)(=O)c1ccccc1[N+](=O)[O-]	2.96%
O=C(COC(=O)/C=C/c1nc2ccccc2s1)Nc1ccccc1Oc1ccccc1	1.41%

Compound	protection (pct of control)
Cc1ccc(N/C=C/C(=O)c2ccccc2)cc1C	11.4%
CC(C)C(C)(C#N)NC(=O)CSc1nc2scc(-c3ccccc3)c2c(=O)[nH]1 (centres undefined)	8.49%
COC(=O)C(C)Sc1nc2c(c(=O)n(C)c(=O)n2C)n1Cc1cccc(C)c1 (centres undefined)	13.3%
Cc1ccc(-c2cc(C(=O)N/N=C/C=C/c3ccccc3)n[nH]2)o1	25.7%
CNC(=S)N1CCN(c2ccccn2)CC1	3.85%
Cn1cccc1C(=O)Nc1nccs1	0.78%
COc1ccc(-c2csc(NC(=O)CCCc3cccs3)n2)cc1	37.9%
CN(CCCC(=O)Nc1nccs1)S(=O)(=O)c1ccc(Cl)cc1	15.3%
CCN(CC)S(=O)(=O)c1ccc(C)c(NC(=O)COc2ccc(Br)cc2Cl)c1	52.8% (active)
O=C(/C=C/Nc1ccccc1)c1cnc(-c2ccccc2)s1	62.4% (active)
CCCCC(NS(=O)(=O)c1ccc(C)cc1)C(=O)Oc1ccc2c3c(c(=O)oc2c1)CCC3 (centres undefined)	9.68%
Cc1ccc(Cl)cc1-c1ccc(/C=N/n2cnnc2)o1	70.5% (active)
COC(=O)Cc1ccc(N(Cc2ccccc2F)S(=O)(=O)c2ccc(Br)cc2)cc1	18.5%
Cc1ccccc1C1=NC(C(F)(F)F)(C(F)(F)F)c2c(n(-c3ccc(F)cc3)c(=O)[nH]c2=O)N1	14.5%
CCC(C)NC(=O)c1ccc(N2CCC3(CC2)OCCO3)c([N+](=O)[O-])c1 (centres undefined)	13.6%
CCC(=O)N1c2ccc(S(=O)(=O)CCC(=O)N3CCN(c4ccccc4)CC3)cc2CC1C (centres undefined)	8.07%
CC(C)CNC(=O)COC(=O)/C=C/c1ccco1	16.1%
CCn1c(C(C)NC(=O)c2ccc(C)cc2)n[nH]c1=S (centres undefined)	13.2%
CN(C)/N=C/c1cc(Cl)cc([N+](=O)[O-])c1O	21.7%
O=C(C/C(=N\NC(=O)c1ccccc1Br)C(F)(F)F)c1cccs1	9.78%
CCOC(=O)c1c(NC(=S)NC(=O)c2ccco2)sc2c1CCCC2	37%
Cc1c(C(=O)Nc2cccc(Cl)c2)cn2c(nc3ccccc32)c1C#N	8.24%
CNC(=S)N/N=C/c1ccc(OCc2ccccc2)c(Br)c1	4.55%
Cc1ccc(C)c(NC(=O)CSc2nc3c(oc4ccccc43)c(=O)n2-c2ccccc2)c1	11.7%
O=C1CCCC(O)=C1N=Nc1ccc2ncsc2c1	4.07%

Compound	protection (pct of control)
Cc1ccc(C(C)(C)C)c(OCCCCN2CCCC2)c1	-0.18%
CC(=O)c1ccc(N2CCN(C(=O)c3ccc4nc[nH]c4c3)CC2)cc1	20.3%
Cc1ccccc1CSc1nnc(Cn2c(=O)sc3ccccc32)n1C	42.8% (active)
NC(=O)CCC(NS(=O)(=O)c1ccc(Cl)cc1)C(=O)NCc1ccccc1Cl (centres undefined)	5.12%
COc1ccc(CCNC(=O)COC(=O)C2CCCCC2)cc1	7.59%
Cc1cc(OC(=O)c2c(Cl)cccc2Cl)nc(C)n1	8.28%
CC(=O)N1C(C)c2ccccc2C(C)(C)CC12CCCCC2 (centres undefined)	1.83%
O=[N+]([O-])c1ccccc1SNc1ccccn1	4.84%
CC(NC(=O)CSc1nc2c(cc1C#N)CN(C)CC2)c1ccccc1 (centres undefined)	48.7% (active)
COC(=O)C1=CN(C)C=C(C(=O)OC)C1c1ccc(Cl)cc1Cl	4.66%
COc1ccc2c(c1)cc1n2CCN=C1NN	25.1% (active)
C/C(=N/NC(=S)Nc1ccccc1)c1ccc2c(c1)OCO2	20.8%
Cc1nc(-c2ccccc2)cn2c1nc1ccccc12	23.6%
CCCc1cc(=O)[nH]c(SCC(=O)OCc2ccccc2)n1	13.7%
COC(=O)c1c(NC(=O)CN2CCN(S(=O)(=O)c3ccccc3[N+](=O)[O-])CC2)sc2c1CCC(C)C2 (centres undefined)	1.76%
CCOCCCNC(=O)C(NC(=O)c1ccc(=O)[nH]c1)c1ccc(Cl)cc1 (centres undefined)	30.2% (active)
CCCc1cc(-c2n[nH]c(=S)n2Cc2ccccc2)cs1	18%
O=C(CSc1nc2c(cnn2-c2ccc(F)cc2)c(=O)[nH]1)N1CCCCCC1	6.65%
CCCN(CCC)c1c([N+](=O)[O-])c(=O)oc2ccccc12	2.94%
O=C(CSc1ccc(-c2ccc(F)cc2)nn1)Nc1ccc2c(c1)OCCO2	9.34%
CCOC(=O)c1c(C)[nH]c(=S)c(C#N)c1-c1ccccc1	1.99%
COc1ccccc1Oc1ccc(N/C=C2/CCCC2=O)cc1	24.8%
CS(=O)(=O)c1ccc2nc(NC(=O)C3CCCCC3)sc2c1	38.1% (active)
Cc1ccc(-c2nc3ccccc3[nH]2)cc1N	6.87%
